An excerpt weighted towards active compounds, which were near 12% of everything screened.
G9a block – blocks human histone lysine methyltransferase G9a; Q96KQ7; G9a H3K9 monomethylation, AlphaScreen, 2 h; Potency, µM (titrated, usually from 102 µM), for the others: top-dose activity, negative = inhibition, actives largely listed as inhibitors; 350,000 tested, 8.8% active; note: potency is the fitted concentration of half-maximal effect; % is set by controls: 0 for no effect and ±100 for the full control effect; nearly all actives have a fitted effect of over 75% in size
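Using a bead-based AlphaScreen, monomethylated H3K9 product from 2 h room-temperature reactions (G9a 20 nM, peptide 500 nM, SAM 20 uM) was detected with 0.5 ug/mL rabbit anti-H3K9me1 antibody.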
BAZ2B inh – inhibitors of human BAZ2B bromodomain; AlphaScreen BAZ2B-H3K14Ac peptide displacement; AID 504333; Potency, µM (doses to about 114 µM), inactives show top-dose activity change, negative = inhibition, actives largely listed as inhibitors; 360,000 tested, 4.4% active; note: potency is the fitted concentration of half-maximal effect; % is set by controls: 0 for no effect and ±100 for the full control effect; nearly all actives have a fitted effect of over 60% in size
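Protein-peptide AlphaScreen: BAZ2B 50 nM, b-H3K14Ac 50 nM, 1x PBS pH 7.4 + 0.01% Tween-20. Preincubation 30 min RT; cpd 30 min RT (top 110 uM); beads 20 min RT, light-protected.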
HP1b binding inh – blocks HP1-beta chromodomain binding to methylated histone tails; AlphaScreen HP1-beta / biotin-H3K9me3 peptide binding; 390,000 tested, 0.56% active; Potency, µM (titrated, usually from 114 µM), for the others: at the top dose activity change, negative = inhibition, most hits filed as inhibitors; P83916; note: potency is the fitted concentration of half-maximal effect; nearly all actives have a fitted effect of over 70% in size
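Compound inhibition of the preformed complex between 50 nM HP1-beta and 50 nM biotinylated H3K9me3 peptide was read by AlphaScreen. Buffer was PBS pH 7.4 with 0.01% Tween-20. Incubations ran 30 min at room temperature, with 10 ug/mL donor/acceptor beads.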
PI5P4K alpha inh – blocks human PI5P4K alpha kinase activity | P48426 | PI5P4Kalpha enzyme, ADP-Glo luminescence, 60 min; active compounds read low | max response, % | 330,000 tested, 1.2% active; active = max response of -50% or lower; inconclusive = between -30% and -50%; inactive = -30% or higher; note: value at the top dose of about 77 µM; % is set by controls: 0 for no effect and ±100 for the full control effect
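Human PI5P4Kalpha with substrate in 0.038 M HEPES pH 7.4, 0.28 mM EGTA, 0.1% CHAPS, 5% DMSO; reaction started with 5 microM ATP (final), 60 min at room temperature. ADP formed read by ADP-Glo luminescence.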
JMJD2A Tudor – inhibitors of human JMJD2A Tudor domain; O75164; AlphaScreen JMJD2A-Tudor / H3K4me3 peptide binding; Potency, µM (highest dose often 114 µM), without a hit: at the top dose activity change, negative = inhibition, hits mostly inhibitors; 390,000 tested, 4.4% active; AID 504339; note: potency is the fitted concentration of half-maximal effect; % is set by controls: 0 for no effect and ±100 for the full control effect; nearly all actives have a fitted effect of over 50% in size
Target sequence (O75164 whole entry, looked up, the tested form may be a part): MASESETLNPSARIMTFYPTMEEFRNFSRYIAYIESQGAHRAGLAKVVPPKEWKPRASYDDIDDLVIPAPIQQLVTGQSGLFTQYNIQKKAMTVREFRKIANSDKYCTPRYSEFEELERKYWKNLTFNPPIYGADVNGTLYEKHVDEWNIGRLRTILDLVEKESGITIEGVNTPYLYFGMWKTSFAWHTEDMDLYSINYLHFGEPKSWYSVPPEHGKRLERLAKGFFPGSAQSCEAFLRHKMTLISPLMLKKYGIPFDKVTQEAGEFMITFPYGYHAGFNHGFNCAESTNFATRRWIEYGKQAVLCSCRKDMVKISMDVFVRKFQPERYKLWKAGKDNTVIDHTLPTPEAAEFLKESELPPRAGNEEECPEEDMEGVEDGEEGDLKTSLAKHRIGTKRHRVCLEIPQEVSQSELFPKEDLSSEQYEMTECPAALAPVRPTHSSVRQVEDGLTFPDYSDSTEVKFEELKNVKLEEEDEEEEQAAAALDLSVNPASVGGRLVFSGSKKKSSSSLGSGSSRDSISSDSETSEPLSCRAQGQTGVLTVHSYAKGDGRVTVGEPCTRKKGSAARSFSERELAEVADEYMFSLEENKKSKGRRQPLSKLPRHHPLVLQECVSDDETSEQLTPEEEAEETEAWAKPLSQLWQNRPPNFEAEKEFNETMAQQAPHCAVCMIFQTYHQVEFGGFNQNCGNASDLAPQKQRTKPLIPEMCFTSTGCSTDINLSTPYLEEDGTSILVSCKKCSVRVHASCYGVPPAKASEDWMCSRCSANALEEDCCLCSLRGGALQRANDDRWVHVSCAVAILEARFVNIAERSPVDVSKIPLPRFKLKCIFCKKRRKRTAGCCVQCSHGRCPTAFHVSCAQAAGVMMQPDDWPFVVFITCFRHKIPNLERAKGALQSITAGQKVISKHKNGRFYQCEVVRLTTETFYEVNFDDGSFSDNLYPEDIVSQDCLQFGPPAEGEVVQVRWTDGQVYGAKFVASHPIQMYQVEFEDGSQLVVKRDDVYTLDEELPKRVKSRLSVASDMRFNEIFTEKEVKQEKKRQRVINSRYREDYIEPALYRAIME
PLK1 PBD inh – PLK1 (human) polo-box domain binding inhibition; 360,000 tested, 2.8% active; Plk1 PBD binding of FITC phosphopeptide, fluorescence polarization; Potency, µM, for the others: max response, negative = inhibition, usual class: inhibitors; P53350; note: potency is the fitted concentration of half-maximal effect; series mostly up to about 57 µM; % is set by controls: 0 for no effect and ±100 for the full control effect; nearly all actives have a fitted effect of over 65% in size
* hit, by the source's call; ? = inconclusive; / = not tested or not shown; [ ] = another dose, or the depositor's remark. Unless noted, calls come from the whole dose curve; as a rule, active = well fitted curve in the direction sought with a large enough effect; inconclusive = small, poorly fitted or top-dose-only effect, or another doubt; inactive = no such curve, though single readings can be large; an effect the other way counts as inactive or inconclusive.

SMILES	G9a block	BAZ2B inh	HP1b binding inh	PI5P4K alpha inh	JMJD2A Tudor	PLK1 PBD inh
CCC1CCCCN1CCCNC(=O)Cn1cnc2sc(C)c(S(=O)(=O)N3CC(C)CC(C)C3)c2c1=O (stereo unspecified)	2%	-13%	17%[57 µM]	5	-15%	-2%
COc1ccc(C2C=C3CNS(=O)(=O)C3CC2OC(=O)c2cccs2)cc1 (stereo unspecified)	/	/	22%	/	-30%	/
CCOC(=O)c1c(C)nn(-c2ccc(NC(=O)c3c(C)noc3C)cc2)c1C	45µM*	6%	15%	0	-11%	-9%
COc1cc(/C=N/n2cc(-c3ccccc3)[nH]c2=S)cc(OC)c1O	0.5µM*	-19%	-25%	-3	1.3µM*	1%
CCC1(C)Cc2ccccc2/C(=C/C(=O)N2CCCCC2)N1 (stereo unspecified)	40µM*	?	0%	14	?	-14%
NC(=O)c1cc([N+](=O)[O-])ccc1NCCc1ccccc1	10%	-33%	3%	?	-20%	-4%
CC1Sc2ccc(S(=O)(=O)CCC(=O)NCc3ccc(Cl)cc3)cc2NC1=O (stereo unspecified)	/	-12%	29%	-19	-14%	-6%
S=c1[nH]nc(-c2ccccc2)n1/N=C/c1ccc(Cl)cc1	2.5µM*	-30%	11%	-4	?	-23%
CN1CCN(Cc2cccc(Oc3ccc(Cl)cc3)c2)CC1	?	-10%	11%	/	-21%	-4%
CCOc1cc(C(=O)Nc2ccc(-c3nc4ccccc4s3)cc2Cl)cc(OCC)c1OCC	2%[59 µM]	?	57%	/	-8%	/
Cc1csc(NC(=O)C2CCCC2)n1	40µM*	0%	48%	2	-16%	-5%
CCN1C(=O)[C@H]2[C@@H](c3ccc(OC)cc3)N[C@]3(CCCN(Cc4ccc(C(F)(F)F)cc4)C3=O)[C@H]2C1=O	/	/	/	-1	/	-4%
COc1ccccc1N1CCN(C(=O)CSc2n[nH]c(-c3ccccc3Cl)n2)CC1	-5%[59 µM]	2%	12%[57 µM]	/	-16%	/
Cc1ccc2nc3c(c(Nc4ccc(O)cc4)c2c1)CCC3	?	-13%	42%	-18	-22%	-8%
Cc1[nH]c(=S)c(C#N)c(C)c1C(=O)Nc1ccccc1	1.3µM*	-4%	?	-14	8.9µM*	?
COCCNc1nc(NCc2ccc(C)cc2C)c2sccc2n1	/	/	/	-1	/	2%
CC(C)CN(CC(C)C)c1ccc(/C=N/n2cnnc2)cc1[N+](=O)[O-]	?	?	?	-5	45µM*	-11%
COc1ccccc1NC(=O)Nc1nc(CC(=O)Nc2ccc(F)c(F)c2)cs1	-48%	-29%	30%	-10	-12%	0%
O=C(COC(=O)/C=C/c1ccccc1)NC1CCCCCC1	2%[0.501 µM]	1%	12%	-4	-9%	-4%
CC(C)=CCCC1(C)C=Cc2c(c(C)cc3c2[nH]c2cc(O)ccc23)O1 (stereo unspecified)	?	45µM*	-40%	41	45µM*	-3%
O=C(NCCc1nc2ccccc2n1CCOc1ccccc1)C1CCCCC1	/	/	23%[57 µM]	/	-12%[57.1 µM]	/
O=C1c2ccccc2C(=O)N1CCN1CCc2ccccc21	?	50µM*	7%	/	?	0%
Nc1nc(N2CCN(C/C=C/c3ccccc3)CC2)nc2ccccc12	?	-37%	26%	-22	-16%[11.4 µM]	27µM*
COc1ccc(C(=O)CCN2CCN(c3ccc(OC)cc3)CC2)cc1	40µM*	?	9%	11	-31%	-24%
O=C(Nc1ccc(F)cc1)c1ccc2nc[nH]c2c1	-8%	-9%	25%	0	-9%	-8%
SMILES	G9a block	BAZ2B inh	HP1b binding inh	PI5P4K alpha inh	JMJD2A Tudor	PLK1 PBD inh
O=C(Nc1ccc(F)cc1)N1CCc2ccccc2C1	/	-4%	-19%	-2	?	21µM*
Cc1cccc(C)c1NC(=O)CCCCCNS(=O)(=O)c1ccccc1	1%	-9%	-6%	-1	-23%[57.1 µM]	24µM*
Cc1ccc(S(=O)(=O)Nc2ccc(O)c(Sc3ncn[nH]3)c2)cc1	?	-16%	-4%	4	-19%	-7%
Cc1[nH]c(C)c(S(=O)(=O)NCc2ccco2)c1C(=O)N1CCCCC1	-1%	-14%	59%	0	-5%	1%
CCCCSc1nc2sc3c(c2c(=O)n1-c1ccc(OC)cc1)CCN(C)C3	?	-27%	1%	-3	?	?
COc1ccc(NC(=O)CN(C)C(=O)c2cc3c(s2)CCC(C)C3)cc1 (stereo unspecified)	34%	-23%	19%	6	-12%	-11%
Cc1ccc(NS(=O)(=O)c2ccc(CCC(=O)NCc3cccnc3)cc2)cc1	40µM*	-4%	42%	0	-3%	-8%
CCOC(=O)C1CCN(Cc2cccc(Oc3ccc(Cl)cc3)c2)CC1	?	?	-30%	2	28µM*	7%
O=C(Nc1ccccc1)n1ccc(-c2ccc(-n3ccnc3)cc2)n1	17%	-3%	/	/	/	/
CC1CCC(NC(=O)c2ccc3c(c2)N(Cc2ccccc2F)C(=O)c2ccccc2S3=O)CC1 (stereo unspecified)	-5%[59 µM]	-18%	39%	/	-6%	/
CN1C(=O)/C(=C/c2cn(CC(=O)N3CCCCC3)c3ccccc23)NC1=S	40µM*	-27%	41%	6	-29%	-6%
OC(COc1ccccc1)CSc1ncn[nH]1 (stereo unspecified)	13%[12.7 µM]	7%	26%	/	-9%	-2%
COc1cc([N+](=O)[O-])cc(/C=N/NC(=O)c2cccnc2)c1O	/	18µM*	13%	-13	22µM*	-6%
Cc1cc(NC(=O)Cc2ccc(Br)cc2)no1	12%	-26%	21%	2	-12%	0%
COc1ccc(C(=O)N(Cc2ccc(N(C)C)cc2)Cc2ccco2)cc1Cl	?	20µM*	?	/	35µM*	/
CC1(C(=O)Nc2ccc(Cl)cc2)Cc2c(-c3ccc(C(N)=O)cc3)ccnc2O1 (stereo unspecified)	/	/	/	-2	/	4%
Cc1nnsc1NC(=O)OCC(C)C	8%	-1%	30%	-2	13%	2%
O=C(NCCCc1cnc[nH]1)NCCCN(Cc1ccc(Cl)cc1)c1ccc(Br)cn1	/	/	?	/	45µM*	/
COc1ccc(Nc2c3c(nc4ccc(NC(=O)c5ccc(F)cc5)cc24)CCCC3)cc1OC	?	32µM*	?	/	56µM*	/
CCCc1cc(C(=O)N2CCCC(Nc3ccc(C)c(C)c3)C2)n(C)n1 (stereo unspecified)	45µM*	-30%	-17%	-7	-31%	-10%
COc1ccc(/C=N\NC(=O)C2C(=O)NCC2c2ccccc2)cc1O (stereo unspecified)	7%[12.7 µM]	3%	?	-57*	?	3µM*
O=C(O)c1ccc(N/N=C/c2ccc(C(F)(F)F)cc2)cc1	35µM*	?	-7%	9	-35%	?
O=C(CN1CCCCCC1)N/N=C/c1cccs1	2%	79µM*	-28%	/	3.2µM*	-2%

Assay outcomes from PubChem BioAssay.
